# Measurements reported in article PMC7862700, “An all-to-all approach to the identification of sequence-specific readers for epigenetic DNA modifications on cytosine”.
# Legend:
# Test in all cases: DAPPL (digital affinity profiling via proximity ligation, sequencing); 10 mM Tris-HCl pH 7.5, 50 mM NaCl, 1 mM DTT, 4% glycerol, room temperature, 30 min; GST-TFs on glutathione beads, 16-mer random dsDNA library, 0.1% formaldehyde crosslink after washing; high values mean tight binding
# [1] = target: T1, FEV (Homo sapiens, UniProt Q99581 1-238); conditions: protein: recombinant; tags: N-terminal GST; dsDNA, one strand shown
# T1 sequence: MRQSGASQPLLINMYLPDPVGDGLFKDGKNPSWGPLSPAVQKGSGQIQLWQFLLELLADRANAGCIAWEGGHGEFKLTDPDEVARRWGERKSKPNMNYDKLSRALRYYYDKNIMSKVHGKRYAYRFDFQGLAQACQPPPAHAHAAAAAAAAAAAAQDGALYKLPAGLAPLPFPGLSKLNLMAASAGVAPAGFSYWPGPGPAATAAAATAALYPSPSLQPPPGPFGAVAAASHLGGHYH
# Outline: (§1)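 Human transcription factors were made in yeast as GST fusions, captured on glutathione beads and barcoded with DNA. With a tag-only sample included, the pool was incubated with 200 nmole of a random double-stranded 16-mer DNA library in Tris/NaCl/DTT/glycerol buffer at room temperature for 30 min, then crosslinked with 0.1% formaldehyde after washing, ligated by proximity, amplified and sequenced. For binding signal, each hexamer's read frequency for a factor is divided by its frequency for the tag-only sample.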
# [2] = target: ETV5 (Homo sapiens, UniProt P41161 1-510); conditions: protein: recombinant; tags: N-terminal GST; dsDNA, one strand shown
# ETV5, sequence (P41161 whole entry): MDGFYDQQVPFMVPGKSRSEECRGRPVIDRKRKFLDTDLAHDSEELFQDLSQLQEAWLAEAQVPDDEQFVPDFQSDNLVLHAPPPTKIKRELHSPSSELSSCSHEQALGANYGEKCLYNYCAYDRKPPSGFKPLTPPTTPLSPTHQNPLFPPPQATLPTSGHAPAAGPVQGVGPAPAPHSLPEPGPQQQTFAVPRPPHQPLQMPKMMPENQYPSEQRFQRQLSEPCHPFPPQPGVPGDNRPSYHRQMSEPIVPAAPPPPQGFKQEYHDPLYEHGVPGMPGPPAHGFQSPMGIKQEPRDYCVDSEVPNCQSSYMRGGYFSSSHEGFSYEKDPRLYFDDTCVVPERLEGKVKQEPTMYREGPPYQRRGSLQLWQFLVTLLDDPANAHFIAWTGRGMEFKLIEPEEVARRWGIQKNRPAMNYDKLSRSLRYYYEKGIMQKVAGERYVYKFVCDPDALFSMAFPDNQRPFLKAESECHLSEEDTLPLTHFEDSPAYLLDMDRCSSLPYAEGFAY
# Outline: as §1
# [3] = target: HSF1 (Homo sapiens, UniProt Q00613 1-529); conditions: protein: recombinant; tags: N-terminal GST; chain copies: 3; dsDNA, one strand shown
# HSF1, sequence (Q00613 whole entry): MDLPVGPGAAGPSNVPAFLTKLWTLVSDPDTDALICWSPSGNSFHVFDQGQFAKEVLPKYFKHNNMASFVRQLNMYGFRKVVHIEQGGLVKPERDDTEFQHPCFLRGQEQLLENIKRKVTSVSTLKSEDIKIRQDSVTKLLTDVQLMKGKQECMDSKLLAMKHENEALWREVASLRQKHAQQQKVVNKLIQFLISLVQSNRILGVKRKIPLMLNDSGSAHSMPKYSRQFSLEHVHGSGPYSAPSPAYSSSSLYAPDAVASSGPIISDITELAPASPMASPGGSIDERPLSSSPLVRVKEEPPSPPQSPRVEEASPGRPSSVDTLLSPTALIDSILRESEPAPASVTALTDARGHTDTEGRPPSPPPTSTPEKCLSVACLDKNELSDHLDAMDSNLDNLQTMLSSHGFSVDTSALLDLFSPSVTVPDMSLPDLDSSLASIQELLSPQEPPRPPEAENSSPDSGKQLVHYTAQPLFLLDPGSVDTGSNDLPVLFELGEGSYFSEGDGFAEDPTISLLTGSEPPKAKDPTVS
# Outline: as §1
# [4] = target: T2, SPIC (Homo sapiens, UniProt Q8N5J4 1-248); conditions: protein: recombinant; tags: N-terminal GST; dsDNA, one strand shown
# T2 sequence: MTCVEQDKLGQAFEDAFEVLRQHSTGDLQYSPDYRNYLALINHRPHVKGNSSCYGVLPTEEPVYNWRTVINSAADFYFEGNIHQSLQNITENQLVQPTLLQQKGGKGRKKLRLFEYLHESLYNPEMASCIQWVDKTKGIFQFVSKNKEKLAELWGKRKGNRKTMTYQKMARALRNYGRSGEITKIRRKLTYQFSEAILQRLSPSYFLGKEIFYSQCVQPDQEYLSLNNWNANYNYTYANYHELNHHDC
# Outline: as §1
# [5] = target: ELF4 (Homo sapiens, UniProt Q99607 1-663); conditions: protein: recombinant; tags: N-terminal GST; dsDNA, one strand shown
# ELF4, sequence (Q99607 whole entry): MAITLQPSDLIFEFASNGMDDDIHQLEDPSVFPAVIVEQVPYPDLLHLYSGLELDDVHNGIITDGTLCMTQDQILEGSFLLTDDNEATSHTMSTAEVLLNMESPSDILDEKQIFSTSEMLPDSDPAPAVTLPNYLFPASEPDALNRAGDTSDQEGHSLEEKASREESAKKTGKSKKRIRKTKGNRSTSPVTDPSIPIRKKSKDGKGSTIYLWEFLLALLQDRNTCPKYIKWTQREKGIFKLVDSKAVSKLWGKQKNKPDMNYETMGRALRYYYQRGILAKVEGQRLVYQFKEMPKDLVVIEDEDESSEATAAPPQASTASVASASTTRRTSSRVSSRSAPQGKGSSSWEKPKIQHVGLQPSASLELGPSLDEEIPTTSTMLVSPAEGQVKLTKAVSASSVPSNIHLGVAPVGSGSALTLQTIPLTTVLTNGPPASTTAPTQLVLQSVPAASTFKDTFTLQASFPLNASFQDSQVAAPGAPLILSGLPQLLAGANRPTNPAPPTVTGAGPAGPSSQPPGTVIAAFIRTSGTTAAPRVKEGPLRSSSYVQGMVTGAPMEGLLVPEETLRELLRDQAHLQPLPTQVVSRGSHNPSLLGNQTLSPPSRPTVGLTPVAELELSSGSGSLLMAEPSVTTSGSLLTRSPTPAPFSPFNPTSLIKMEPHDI
# Outline: as §1
# [6] = target: T3, ELK4 (Homo sapiens, UniProt P28324-2 1-405); conditions: protein: recombinant; tags: N-terminal GST; dsDNA, one strand shown
# T3 sequence: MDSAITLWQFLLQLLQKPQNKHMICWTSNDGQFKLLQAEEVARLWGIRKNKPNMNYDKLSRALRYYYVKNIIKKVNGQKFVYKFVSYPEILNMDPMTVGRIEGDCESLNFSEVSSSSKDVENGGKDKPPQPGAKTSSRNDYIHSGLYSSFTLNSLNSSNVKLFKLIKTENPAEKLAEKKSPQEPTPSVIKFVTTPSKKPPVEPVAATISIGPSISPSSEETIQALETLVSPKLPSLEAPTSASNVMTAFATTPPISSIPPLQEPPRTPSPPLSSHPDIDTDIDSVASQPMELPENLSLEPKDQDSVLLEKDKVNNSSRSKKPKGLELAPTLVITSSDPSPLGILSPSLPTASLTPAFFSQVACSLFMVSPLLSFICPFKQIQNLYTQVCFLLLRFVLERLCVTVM
# Outline: as §1
# [7] = target: T4, ETV2 (Homo sapiens, UniProt O00321 1-342); conditions: protein: recombinant; tags: N-terminal GST; dsDNA, one strand shown
# T4 sequence: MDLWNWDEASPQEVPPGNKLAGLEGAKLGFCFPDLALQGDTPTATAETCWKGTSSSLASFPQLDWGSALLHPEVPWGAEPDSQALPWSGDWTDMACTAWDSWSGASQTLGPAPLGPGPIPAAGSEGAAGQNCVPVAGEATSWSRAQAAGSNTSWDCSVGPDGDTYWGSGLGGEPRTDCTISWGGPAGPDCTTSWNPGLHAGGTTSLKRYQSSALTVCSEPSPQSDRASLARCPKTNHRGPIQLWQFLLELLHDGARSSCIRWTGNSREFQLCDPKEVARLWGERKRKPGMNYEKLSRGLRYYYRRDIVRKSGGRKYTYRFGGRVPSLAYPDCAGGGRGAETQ
# Outline: as §1
# [8] = target: T5, ELF3 (Homo sapiens, UniProt P78545 1-371); conditions: protein: recombinant; tags: N-terminal GST; dsDNA, one strand shown
# T5 sequence: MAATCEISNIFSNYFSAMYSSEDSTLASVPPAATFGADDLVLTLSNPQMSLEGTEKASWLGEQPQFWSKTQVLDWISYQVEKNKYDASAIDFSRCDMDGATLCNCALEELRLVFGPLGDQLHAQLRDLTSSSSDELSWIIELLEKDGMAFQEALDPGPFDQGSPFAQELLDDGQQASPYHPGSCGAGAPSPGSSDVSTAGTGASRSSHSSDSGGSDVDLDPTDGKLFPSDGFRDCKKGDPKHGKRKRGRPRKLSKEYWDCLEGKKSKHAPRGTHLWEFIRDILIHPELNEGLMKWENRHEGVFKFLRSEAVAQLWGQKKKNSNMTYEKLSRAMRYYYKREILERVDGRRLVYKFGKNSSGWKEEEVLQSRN
# Outline: as §1
# [9] = target: CRX (Homo sapiens, UniProt O43186 1-299); conditions: protein: recombinant; tags: N-terminal GST; dsDNA, one strand shown
# CRX, sequence (O43186 whole entry): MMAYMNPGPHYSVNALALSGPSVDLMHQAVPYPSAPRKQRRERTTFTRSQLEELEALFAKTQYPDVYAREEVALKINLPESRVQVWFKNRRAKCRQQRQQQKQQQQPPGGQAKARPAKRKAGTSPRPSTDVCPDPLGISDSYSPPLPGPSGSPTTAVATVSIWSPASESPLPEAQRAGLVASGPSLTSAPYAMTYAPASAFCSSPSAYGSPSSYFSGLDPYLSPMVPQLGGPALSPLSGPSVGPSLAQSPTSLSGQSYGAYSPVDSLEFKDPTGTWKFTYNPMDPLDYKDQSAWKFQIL
# Outline: as §1
# [10] = target: ETV1 (Homo sapiens, UniProt P50549 1-477); conditions: protein: recombinant; tags: N-terminal GST; dsDNA, one strand shown
# ETV1, sequence (P50549 whole entry): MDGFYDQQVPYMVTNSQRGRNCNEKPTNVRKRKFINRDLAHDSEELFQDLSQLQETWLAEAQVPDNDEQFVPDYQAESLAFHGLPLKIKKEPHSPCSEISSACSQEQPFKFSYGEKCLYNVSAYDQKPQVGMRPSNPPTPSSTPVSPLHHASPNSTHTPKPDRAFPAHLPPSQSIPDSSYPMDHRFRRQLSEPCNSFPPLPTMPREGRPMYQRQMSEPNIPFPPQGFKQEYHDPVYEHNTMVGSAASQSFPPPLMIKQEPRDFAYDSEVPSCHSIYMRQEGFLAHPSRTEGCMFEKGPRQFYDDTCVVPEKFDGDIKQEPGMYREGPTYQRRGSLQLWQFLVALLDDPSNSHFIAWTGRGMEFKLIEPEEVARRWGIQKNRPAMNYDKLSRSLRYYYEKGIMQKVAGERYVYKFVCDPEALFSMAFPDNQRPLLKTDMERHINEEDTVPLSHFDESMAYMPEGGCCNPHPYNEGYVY
# Outline: as §1
# [11] = target: T6, ERF (Homo sapiens, UniProt P50548 1-548); conditions: protein: recombinant; tags: N-terminal GST; dsDNA, one strand shown
# T6 sequence: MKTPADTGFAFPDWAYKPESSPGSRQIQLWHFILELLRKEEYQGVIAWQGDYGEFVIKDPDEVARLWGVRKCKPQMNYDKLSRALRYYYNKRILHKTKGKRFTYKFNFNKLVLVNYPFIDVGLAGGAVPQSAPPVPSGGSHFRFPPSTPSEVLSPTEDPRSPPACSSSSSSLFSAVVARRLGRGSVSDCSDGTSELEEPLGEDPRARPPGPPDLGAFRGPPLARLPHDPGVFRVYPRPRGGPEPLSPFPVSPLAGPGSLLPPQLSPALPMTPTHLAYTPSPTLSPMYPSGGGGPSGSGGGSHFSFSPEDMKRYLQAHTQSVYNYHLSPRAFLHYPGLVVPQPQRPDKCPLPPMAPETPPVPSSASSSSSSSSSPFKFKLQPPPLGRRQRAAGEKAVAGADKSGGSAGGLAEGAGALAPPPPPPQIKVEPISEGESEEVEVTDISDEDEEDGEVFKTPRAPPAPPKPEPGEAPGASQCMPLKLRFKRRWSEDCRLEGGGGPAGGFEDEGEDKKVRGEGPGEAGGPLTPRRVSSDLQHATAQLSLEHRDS
# Outline: as §1
# [12] = target: T7, ETV3L (Homo sapiens, UniProt Q6ZN32 1-361); conditions: protein: recombinant; tags: N-terminal GST; dsDNA, one strand shown
# T7 sequence: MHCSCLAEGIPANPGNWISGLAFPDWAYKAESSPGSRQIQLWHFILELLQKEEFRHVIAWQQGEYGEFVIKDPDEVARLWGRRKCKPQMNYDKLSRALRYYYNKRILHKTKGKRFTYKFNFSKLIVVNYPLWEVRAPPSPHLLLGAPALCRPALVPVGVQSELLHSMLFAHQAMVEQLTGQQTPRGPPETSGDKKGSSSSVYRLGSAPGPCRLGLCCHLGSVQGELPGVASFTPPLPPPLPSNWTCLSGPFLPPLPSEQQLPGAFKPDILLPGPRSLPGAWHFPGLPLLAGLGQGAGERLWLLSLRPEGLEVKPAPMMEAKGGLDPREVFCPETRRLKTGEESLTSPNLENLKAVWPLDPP
# Outline: as §1
# [13] = target: T8, ETS2 (Homo sapiens, UniProt P15036 1-469); conditions: protein: recombinant; tags: N-terminal GST; dsDNA, one strand shown
# T8 sequence: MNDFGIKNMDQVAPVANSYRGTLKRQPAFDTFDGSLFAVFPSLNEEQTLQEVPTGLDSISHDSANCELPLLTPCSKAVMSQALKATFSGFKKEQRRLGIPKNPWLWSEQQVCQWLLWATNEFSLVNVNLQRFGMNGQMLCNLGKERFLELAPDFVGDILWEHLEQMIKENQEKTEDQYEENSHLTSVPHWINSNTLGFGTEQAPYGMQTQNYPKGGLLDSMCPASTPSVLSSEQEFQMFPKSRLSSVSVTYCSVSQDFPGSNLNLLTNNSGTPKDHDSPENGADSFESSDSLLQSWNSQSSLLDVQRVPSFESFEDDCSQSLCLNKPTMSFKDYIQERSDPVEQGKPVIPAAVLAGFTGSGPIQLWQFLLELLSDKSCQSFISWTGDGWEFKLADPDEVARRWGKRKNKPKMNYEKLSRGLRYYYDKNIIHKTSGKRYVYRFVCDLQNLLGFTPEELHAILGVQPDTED
# Outline: as §1
# [14] = target: T9, SPDEF (Homo sapiens, UniProt O95238 1-335); conditions: protein: recombinant; tags: N-terminal GST; dsDNA, one strand shown
# T9 sequence: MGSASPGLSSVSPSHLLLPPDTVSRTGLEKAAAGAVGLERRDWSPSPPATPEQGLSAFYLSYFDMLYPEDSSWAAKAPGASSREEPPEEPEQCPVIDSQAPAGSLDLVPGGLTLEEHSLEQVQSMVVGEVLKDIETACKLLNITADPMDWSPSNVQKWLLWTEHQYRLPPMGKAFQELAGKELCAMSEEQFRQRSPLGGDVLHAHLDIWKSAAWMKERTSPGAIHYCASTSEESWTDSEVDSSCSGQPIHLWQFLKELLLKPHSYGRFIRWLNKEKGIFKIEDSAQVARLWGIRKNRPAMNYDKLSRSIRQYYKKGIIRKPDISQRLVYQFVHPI
# Outline: as §1
# [15] = target: T10, ETV7 (Homo sapiens, UniProt Q9Y603 1-341); conditions: protein: recombinant; tags: N-terminal GST; dsDNA, one strand shown
# T10 sequence: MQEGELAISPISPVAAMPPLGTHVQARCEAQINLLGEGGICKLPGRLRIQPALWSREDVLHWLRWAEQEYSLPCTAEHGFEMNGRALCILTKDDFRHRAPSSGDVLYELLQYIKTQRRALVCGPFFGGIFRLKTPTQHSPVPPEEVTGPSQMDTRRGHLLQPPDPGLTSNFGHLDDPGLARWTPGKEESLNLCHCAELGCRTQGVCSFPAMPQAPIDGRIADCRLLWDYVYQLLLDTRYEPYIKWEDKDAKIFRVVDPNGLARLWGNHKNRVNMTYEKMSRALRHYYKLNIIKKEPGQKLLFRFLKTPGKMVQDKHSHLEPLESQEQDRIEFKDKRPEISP
# Outline: as §1
# [16] = target: T11, ELF5 (Homo sapiens, UniProt Q9UKW6-2 1-255); conditions: protein: recombinant; tags: N-terminal GST; dsDNA, one strand shown
# T11 sequence: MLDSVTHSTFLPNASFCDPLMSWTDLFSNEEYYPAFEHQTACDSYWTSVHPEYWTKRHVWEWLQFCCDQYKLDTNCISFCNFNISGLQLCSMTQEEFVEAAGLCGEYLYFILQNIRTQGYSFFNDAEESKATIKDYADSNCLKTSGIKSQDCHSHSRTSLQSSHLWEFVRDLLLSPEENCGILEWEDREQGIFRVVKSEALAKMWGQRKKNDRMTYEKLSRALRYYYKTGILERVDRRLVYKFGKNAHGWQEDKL
# Outline: as §1
# [17] = target: T12, ETV3 (Homo sapiens, UniProt P41162-2 1-143); conditions: protein: recombinant; tags: N-terminal GST; dsDNA, one strand shown
# T12 sequence: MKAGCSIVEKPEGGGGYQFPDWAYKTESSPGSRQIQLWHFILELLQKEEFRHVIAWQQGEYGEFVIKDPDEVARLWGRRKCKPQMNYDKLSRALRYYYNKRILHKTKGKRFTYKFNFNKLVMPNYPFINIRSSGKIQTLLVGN
# Outline: as §1
# [18] = target: ETV6 (Homo sapiens, UniProt P41212 1-452); conditions: protein: recombinant; tags: N-terminal GST; dsDNA, one strand shown
# ETV6, sequence (P41212 whole entry): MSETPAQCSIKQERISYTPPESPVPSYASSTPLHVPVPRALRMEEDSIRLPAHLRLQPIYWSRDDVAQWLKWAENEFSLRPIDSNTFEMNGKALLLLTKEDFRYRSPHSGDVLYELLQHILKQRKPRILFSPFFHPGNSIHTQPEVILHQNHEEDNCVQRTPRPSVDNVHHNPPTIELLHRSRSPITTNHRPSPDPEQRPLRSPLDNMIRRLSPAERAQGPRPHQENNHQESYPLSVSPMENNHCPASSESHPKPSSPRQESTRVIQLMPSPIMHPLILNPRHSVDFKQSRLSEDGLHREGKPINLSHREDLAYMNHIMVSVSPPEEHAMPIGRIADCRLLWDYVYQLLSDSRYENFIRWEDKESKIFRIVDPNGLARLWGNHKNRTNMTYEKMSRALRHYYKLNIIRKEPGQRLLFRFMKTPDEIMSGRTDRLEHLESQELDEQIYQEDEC
# Outline: as §1
sequence,measurement,setting,value
TGGCTA,binding signal,[1],"1.22 fold enrichment (6-mer frequency, TF over GST control)"
same,binding signal,[2],"1.2 fold enrichment (6-mer frequency, TF over GST control)"
same,binding signal,[3],"1.25 fold enrichment (6-mer frequency, TF over GST control)"
same,binding signal,[4],"1.25 fold enrichment (6-mer frequency, TF over GST control)"
same,binding signal,[5],"1.19 fold enrichment (6-mer frequency, TF over GST control)"
same,binding signal,[6],"1.47 fold enrichment (6-mer frequency, TF over GST control)"
same,binding signal,[7],"1.23 fold enrichment (6-mer frequency, TF over GST control)"
same,binding signal,[8],"1.27 fold enrichment (6-mer frequency, TF over GST control)"
same,binding signal,[9],"1.35 fold enrichment (6-mer frequency, TF over GST control)"
same,binding signal,[10],"1.16 fold enrichment (6-mer frequency, TF over GST control)"
same,binding signal,[11],"1.33 fold enrichment (6-mer frequency, TF over GST control)"
same,binding signal,[12],"1.21 fold enrichment (6-mer frequency, TF over GST control)"
same,binding signal,[13],"1.16 fold enrichment (6-mer frequency, TF over GST control)"
same,binding signal,[14],"1.28 fold enrichment (6-mer frequency, TF over GST control)"
same,binding signal,[15],"1.29 fold enrichment (6-mer frequency, TF over GST control)"
same,binding signal,[16],"1.14 fold enrichment (6-mer frequency, TF over GST control)"
same,binding signal,[17],"1.18 fold enrichment (6-mer frequency, TF over GST control)"
same,binding signal,[18],"1.28 fold enrichment (6-mer frequency, TF over GST control)"
